Data from PubChem BioAssay AID488890 (Southern Research Specialized Biocontainment Screening …, 2010).
The whole screen tested about 320,000 compounds, of which about 1,300 (0.41%) were called active. About 3% were inconclusive and are not listed. How the calls were made is not given here. A selection follows. Results with a measured potency or affinity are listed apart.

test: growth inhibition of non-replicating M. tuberculosis (AID 488890); details: Mycobacterium tuberculosis non-replicating, at 25 µM, stronger effect = higher value;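 further: plate controls were DMSO cells for no effect and high antibiotic wells for full effect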

| SMILES | inhibition [%] |
| --- | --- |
| O=C(N/N=C/c1ccc2cccnc2c1)c1ccco1 | 14.9 |
| COc1ccc(CCNS(=O)(=O)c2c(N)n(C)c(=O)n(C)c2=O)cc1OC | 3.12 |
| CCOc1ccc(C(=O)Nc2cc(S(=O)(=O)Nc3ccccc3Cl)ccc2N2CCOCC2)cc1 | 4.51 |
| CS(=O)(=O)N(CC(=O)NCC1CCCO1)c1cc(Cl)cc(Cl)c1 (stereo not given) | -12.1 |
| Clc1cc(Br)ccc1OCCn1ccnc1 | 40 |
| Cc1ccc(OCCCn2ccnc2)c(Br)c1 | 27.2 |
| Clc1ccc(OCCn2ccnc2)c2ccccc12 | 17.9 |
| Clc1ccccc1OCCCn1ccnc1 | -0.75 |
| O=C(CCNC(=O)C1CCN(S(=O)(=O)c2ccccc2)CC1)NCCc1ccc(Cl)cc1 | 1.82 |
| CN1CCN(C(=O)C2CCCN(S(=O)(=O)c3ccc(Br)cc3)C2)CC1 (stereo not given) | 8.61 |
| COc1ccc(CCn2c(N3CCN(Cc4ccccc4)CC3)nc3c2c(=O)[nH]c(=O)n3C)cc1 | 15.1 |
| CC1(c2nnc(-c3cccc(Cl)c3)o2)CC(c2ccc(F)cc2)=NO1 (stereo not given) | 70.9 |
| CC1(c2nnc(-c3ccccc3)o2)CC(c2ccccc2)=NO1 (stereo not given) | 79.5 |
| CC1(c2nnc(-c3ccc(Cl)cc3)o2)CC(c2ccc(Cl)cc2)=NO1 (stereo not given) | 36.6 |
| CC1(c2nnc(-c3ccc(Cl)cc3)o2)CC(c2cccc(Cl)c2)=NO1 (stereo not given) | 79.6 |
| Cc1ccc(OCCn2ccnc2)c(C)c1 | 6.35 |
| CCOc1cc(/C=C2\CCn3c2nc2cc(Cl)ccc2c3=O)ccc1O | 9 |
| CN(c1ccccc1)S(=O)(=O)c1cc(Cl)ccc1Cl | 28.7 |
| CCOc1cc(NC(=O)c2ccccc2OC)c(OCC)cc1NC(=O)c1ccccc1 | 8.11 |
| C/C(=N\NC(=O)c1ccc2c(c1)OCO2)c1ccc2c(c1)OCO2 | 41.2 |
| C/C(=N\NC(=O)c1ccccc1)c1ccc2c(c1)OCO2 | 35.4 |
| O=C(CCSc1ccccc1)NCc1cccnc1 | -1.43 |
| CN1C(=O)/C(=C/C=C/c2ccco2)C(=O)NC1=S | -21.1 |
| Cc1ccc(N2C(=O)NC(=O)/C(=C\C=C\c3ccco3)C2=O)cc1C | 13 |
| Cc1ccc(N2C(=O)NC(=O)/C(=C\C=C\c3ccco3)C2=O)cc1 | 18.7 |
| O=C1NC(=O)N(Cc2ccc(F)cc2)C(=O)/C1=C\C=C\c1ccco1 | 75.2 |
| O=C1NC(=O)N(c2ccccc2)C(=O)/C1=C/C=C/c1ccco1 | -12.6 |

| SMILES | inhibition [%] |
| --- | --- |
| Cc1cc(C)cc(N2C(=O)NC(=O)/C(=C\C=C\c3ccco3)C2=O)c1 | 2.52 |
| COc1ccc(NC(=O)CCNS(=O)(=O)c2ccccc2F)cc1S(N)(=O)=O | -0.54 |
| Cc1ccccc1C1c2[nH]c3ccccc3c2CCN1C(=O)c1ccc(=O)n(C)n1 (stereo not given) | 10.8 |
| CCOC(=O)c1c(C)c(C)n(Cc2ccc(OC)c(OC)c2)c1C | 16.5 |
| Cc1cc(C(=O)COc2ccccc2C(N)=O)c(C)n1C | 4.7 |
| Cc1cc(C(=O)COc2ccccc2C(N)=O)c(C)n1CC1CCCO1 (stereo not given) | -26.6 |
| CCN(CC(=O)NC(=O)NCc1ccco1)Cc1nc2ccccc2c(=O)[nH]1 | 12.9 |
| COCCNC(=O)Cc1c(C)c2c(cc(C)c3c(C(C)(C)C)coc32)oc1=O | 26.6 |
| O=C(CCc1nnc2n(Cc3ccc(F)cc3)c(=O)c3ccccc3n12)N1CCN(c2ccccn2)CC1 | -3.25 |
| O=C(Nc1ccc(Cl)cc1)OCCn1nnnc1C(c1ccccc1)N1CCOCC1 (stereo not given) | 4.68 |
| O=C(Nc1ccc(S(=O)(=O)N2CCOCC2)cc1)c1ccc(Br)o1 | -0.17 |
| O=C(Nc1cc(S(=O)(=O)N2CCOCC2)ccc1N1CCOCC1)c1ccc([N+](=O)[O-])s1 | 50.4 |
| CCN1CCN(c2ccc(S(=O)(=O)N3CCCCC3)cc2NC(=O)c2ccccc2)CC1 | -11.8 |
| Cc1ccc(NC(=O)c2ccc([N+](=O)[O-])s2)cc1S(=O)(=O)N1CCOCC1 | 43.2 |
| O=C(Nc1ccc(S(=O)(=O)N2CCOCC2)cc1)c1ccc(Cl)s1 | 5.17 |
| Cc1ccc(C(=O)Nc2cccc(S(=O)(=O)N3CCCC3)c2)o1 | -4.97 |
| NS(=O)(=O)c1ccc(NC(=O)c2ccc(S(=O)(=O)N3CCOCC3)o2)cc1 | 1.05 |
| COc1ccc(S(=O)(=O)N2CCCCC2)cc1NC(=O)c1ccc([N+](=O)[O-])o1 | 1.5 |
| CCOc1ccc2oc(C(=O)OCC(=O)NC3CCCC3)c(C)c2c1 | 9.82 |
| O=C(c1ccc2c(c1)CCN2S(=O)(=O)c1ccccc1)N1CCN(c2ccc(F)cc2)CC1 | 18.7 |
| NC(=O)c1sc2nc(N3CCOCC3)c3c(c2c1N)CCCC3 | 3.31 |
| CCN(CC)CCOC(=O)C(Cc1ccco1)Cc1cccc2ccccc12 (stereo not given) | 12.1 |
| COc1ccc2c(c1OC)C(=O)OC2Nc1nc(-c2cc3ccccc3oc2=O)cs1 (stereo not given) | 2.83 |
| COc1cc(S(=O)(=O)N2CCOCC2)cc(C(=O)OCC(=O)NC2CCCCC2)c1OC | -1.4 |
| O=C(/C=C/c1cc([N+](=O)[O-])ccc1OC(F)F)Nc1cccc(OC(F)F)c1 | 0.25 |
| COCCn1c(=NC(=O)CSCC(=O)N2CCOCC2)sc2ccccc21 | -8.23 |
| Cn1cccc1C(=O)OCC(=O)Nc1cccc(S(=O)(=O)N2CCOCC2)c1 | -0.69 |

| SMILES | inhibition [%] |
| --- | --- |
| COC(=O)C1=C(c2ccc(OC)c(OC)c2)C[C@@H]2CC[C@H]1N2C(=O)NCc1cc(C)oc1C(F)(F)F | -13.9 |
| Oc1cccc(Nc2nc(-c3ccccc3Cl)nc3ccccc23)c1 | 1.57 |
| O=C(COC(=O)c1cc2ccccc2o1)c1ccccc1 | 51.9 |
| Cc1ccnc(NC(=O)c2oc3ccccc3c2C)c1 | 20.3 |
| CC(C)C(=O)Nc1cccc(NC(=O)c2cc3ccccc3o2)c1 | 2.48 |
| O=C(O)c1ccc(NC(=O)c2cc3ccccc3o2)cc1 | 19.5 |
| O=C(Nc1ccc(NC(=O)c2cc3ccccc3o2)cc1)c1ccco1 | 2.59 |
| O=C(Nc1ccccc1)c1ccc(OC(=O)c2cc3ccccc3o2)cc1 | 45.2 |
| Cc1ccc(C)c(NC(=O)c2cc3ccccc3o2)c1 | 75.5 |
| CC(=O)Nc1cccc(NC(=O)c2cc3ccccc3o2)c1 | 32.4 |
| O=C(CSCc1cnn(-c2ccccc2)c1-n1cccc1)N1CCN(Cc2ccccc2)CC1 | 2.12 |
| C=CC[C@@H](CC(=O)N[C@H](CO)Cc1ccccc1)C(=O)N[C@@H](COC(=O)[C@@H](CC=C)CC(=O)OC(C)(C)C)Cc1c[nH]c2ccccc12 | 61 |
| CCN(Cc1ccccc1)C(=O)CSc1nc(C)cc(=O)[nH]1 | 10.7 |
| Nc1c(C(=O)Nc2cccc(F)c2)nnn1-c1cccc(C(F)(F)F)c1 | -17.3 |
| COc1cc(C[C@@H]2C(=O)OC[C@H]2Cc2ccc(OC)c(OC)c2)ccc1O | -6.61 |
| O=S(=O)(NCC(c1ccco1)N1CCCCC1)c1ccccc1C(F)(F)F (stereo not given) | 5.94 |
| Cc1ccc(C(=O)N(C)CCOc2ccccc2)cc1S(=O)(=O)N1CCCCC1 | 14.5 |
| O=C(NC1CCCCC1)C(c1cccs1)N(CCCN1CCOCC1)C(=O)c1ccc(-c2ccccc2)[nH]1 (stereo not given) | 44.4 |
| CC(=O)c1ccc(NC(=O)c2cc3ccccc3o2)cc1 | 76.8 |
| COc1ccc(NC(=O)c2cc3ccccc3o2)cc1OC | 53.8 |
| Cc1ccc(C2=NN(CCC(=O)NCc3ccc4c(c3)OCO4)C(=O)CC2)cc1 | 4.59 |
| COCCN(C(=O)C1CCCO1)c1c(N)n(CC(C)C)c(=O)[nH]c1=O (stereo not given) | -18.2 |
| NC(=S)N/N=C/c1c(O)c(Br)cc2oc3c(c12)CCCC3 | 56.5 |
| Oc1ccc2oc3c(c2c1C=NCc1ccncc1)CCCC3 | 3.96 |
| Cc1nnc(SCC(=O)NNC(=O)c2ccco2)n1-c1cccc(Cl)c1 | -5.26 |
| CCC(CC)C(=O)N=C1SC2CS(=O)(=O)CC2N1CCc1ccc(OC)c(OC)c1 (stereo not given) | -2.38 |
| Cn1nnnc1Sc1ncnc2scc(-c3ccccc3)c12 | 48.6 |

| SMILES | inhibition [%] |
| --- | --- |
| Cn1nnnc1Sc1ncnc2scc(-c3ccc(-c4ccccc4)cc3)c12 | 77 |
| Nc1nc(SCCO)[nH]c(=O)c1NC(=O)c1ccco1 | -5.12 |
| CCCCCN(C(=O)CCC(=O)OCCOc1ccccc1)c1c(N)n(CCCC)c(=O)[nH]c1=O | -0.11 |
| CCCCN(C)C(=O)c1cc2cc3ccc(OC)cc3nc2o1 | 71.6 |
| CCN1CCN(C(=O)c2cc3cc4ccc(OC)cc4nc3s2)CC1 | 18.5 |
| O=c1[nH]c(C2C3CC4CC(C3)CC2C4)nc2ccccc12 (stereo not given) | 21.6 |
| COc1ccc(C(CC(=O)N2CCCC(C)C2)c2c(OC)cc(OC)c3ccc(=O)oc23)cc1 (stereo not given) | 28.4 |
| Cc1ccc(S(=O)(=O)Nc2ncnc3ccccc23)cc1 | -1.77 |
| CCCCn1c(SCC(=O)NCc2ccco2)nc2cc(S(N)(=O)=O)ccc21 | 1.57 |
| COc1ccc(C2=NN(C(=O)CSc3nc(=O)n4cc(C)ccc4n3)C(c3ccc(C)cc3)C2)cc1 (stereo not given) | 38.7 |
| Cc1ccc2cc(C3CC(c4ccco4)=NN3C(=O)CCC(=O)O)c(Cl)nc2c1 (stereo not given) | 2.6 |
| CCOC(=O)c1c(C)c(C(=O)NC(C)COC)c(C)n1CC (stereo not given) | -4.24 |
| N#Cc1c(-c2ccc(Cl)cc2)nc2n(c1=O)CCCS2 | 4.51 |
| O=c1c(C(c2ccc(Cl)cc2)c2c(O)nc3n(c2=O)CCCS3)c(O)nc2n1CCCS2 | 8.19 |
| Cc1ccc(C(=O)N/N=C\c2sccc2C)cn1 | -5.99 |
| Cc1ccc(C(=O)N/N=C\c2ccc([N+](=O)[O-])o2)cn1 | 70.4 |
| Cc1ccc(/C=N\NC(=O)c2cncc(Br)c2)o1 | 46.2 |
| O=C(N/N=C/c1ccccc1[N+](=O)[O-])c1ccncc1 | 35.4 |
| O=C(N/N=C/c1ccc(-c2ccccc2[N+](=O)[O-])o1)c1cncc(Br)c1 | 11.6 |
| O=C(N/N=C/c1ccc([N+](=O)[O-])cc1)c1cccnc1 | -3.53 |
| O=C(N/N=C/c1ccc(O)c([N+](=O)[O-])c1)c1ccncc1 | 56.1 |
| O=C(N/N=C/c1cccn1-c1ccc([N+](=O)[O-])cc1)c1cccnc1 | -10.5 |
| CCOc1ccc(C(=O)NC2CCN(C(=O)Nc3ccc(F)cc3)CC2)cc1 | -4.31 |
| CN(c1ccccc1)S(=O)(=O)c1ccc(Cl)c(C(=O)NC2=NCCS2)c1 | 27.5 |
